Values joined by “and” are separate entries in the source; they are usually repeats but may differ in a detail not shown here. Equal values may be shown once. Results filed as inconclusive are left out. Active and inactive are the calls of the source. The call rests on the fitted dose curve; in most records, active means well fitted curve in the direction sought with a large enough effect; inconclusive means small, poorly fitted or top-dose-only effect, or another doubt; inactive means no such curve, though single readings can be large; an effect the other way counts as inactive or inconclusive.
Legend:
KB-3-1 = assay: Cytotoxic Profiling of Annotated Libraries Using Quantitative High-Throughput Screening (AID 1296008); details: Five cell lines viability, CellTiter-Glo ATP luminescence, 48-72 h; max response: hits give low values; further: nearly all actives have a fitted effect of over 60% in size
How it was run: (§1)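 Cytotoxicity was measured as CellTiter-Glo ATP luminescence, read after 10 min at room temperature. Compound treatment of the cells lasted 48 or 72 hr at 37 degrees Celsius in a qHTS format.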

NIH3T3 [1] = assay: as above; details: Five cell lines viability, CellTiter-Glo ATP luminescence, 48-72 h; max response: hits give low values
How it was run: as §1

HACAT = assay: qHTS assay to identify novel small-molecules to repurpose for Merkel cell carcinoma treatment (AID 1296009); details: MCC and control cell lines, CellTiter-Glo viability, 72 h; at 44.8 µM (top of the series) unless noted; further: nearly all actives have a fitted effect of over 60% in size; further: potency means the concentration at half of the fitted maximal effect
How it was run: (§2)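 72 hr, 37 degree celsius; NPC 8-pt / MIPE 11-pt dose response; compound pinned in DMSO; CellTiter-Glo, 10 min RT, luminescence; normalized to no-cell and DMSO controls.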

MCC-13 = assay: as above; details: MCC and control cell lines, CellTiter-Glo viability, 72 h; series mostly up to 46 µM
How it was run: as §2

MKL-1 = assay: as above; details: MCC and control cell lines, CellTiter-Glo viability, 72 h; series mostly up to 46 µM
How it was run: as §2

MKL-2 = assay: as above; details: MCC and control cell lines, CellTiter-Glo viability, 72 h; series mostly up to 46 µM
How it was run: as §2

UISO = assay: as above; details: MCC and control cell lines, CellTiter-Glo viability, 72 h; series mostly up to 46 µM
How it was run: as §2

WaGa = assay: as above; details: MCC and control cell lines, CellTiter-Glo viability, 72 h; series mostly up to 46 µM
How it was run: as §2

C33A = assay: Primary qHTS to identify gynecologic anti-cancer compounds using libraries of approved drugs and bioactive compounds (AID 1345084); details: Gynecologic cancer cell panel viability, ATPlite luminescence, 48 h; series mostly up to 57.5 µM; further: nearly all actives have a fitted effect of over 55% in size
How it was run: (§3)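 Cells, 1,000 per well, were allowed to settle for 16 h at 37 C before compound addition. Five concentrations were tested for 48 h, and viability was read by ATPlite luminescence after 15 min at room temperature.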

CAOV3 = assay: as above; details: Gynecologic cancer cell panel viability, ATPlite luminescence, 48 h; series mostly up to 57.5 µM
How it was run: as §3

CASKI = assay: as above; details: Gynecologic cancer cell panel viability, ATPlite luminescence, 48 h; series mostly up to 57.5 µM
How it was run: as §3

Es-2 = assay: as above; details: Gynecologic cancer cell panel viability, ATPlite luminescence, 48 h; series mostly up to 57.5 µM
How it was run: as §3

HeLa = assay: as above; details: Gynecologic cancer cell panel viability, ATPlite luminescence, 48 h; series mostly up to 57.5 µM
How it was run: as §3

Hek293T [2] = assay: as above; details: Gynecologic cancer cell panel viability, ATPlite luminescence, 48 h, control line for the selectivity index; series mostly up to 57.5 µM
How it was run: as §3

JEG-3 = assay: as above; details: Gynecologic cancer cell panel viability, ATPlite luminescence, 48 h; series mostly up to 57.5 µM
How it was run: as §3

OV90 = assay: as above; details: Gynecologic cancer cell panel viability, ATPlite luminescence, 48 h; series mostly up to 57.5 µM
How it was run: as §3

HEK293T [3] = assay: qHTS assay to identify novel small-molecules to repurpose for Merkel cell carcinoma treatment (AID 1296009); details: MCC and control cell lines, CellTiter-Glo viability, 72 h; at 44.8 µM (top of the series) unless noted; further: nearly all actives have a fitted effect of over 60% in size; further: potency means the concentration at half of the fitted maximal effect
How it was run: as §2

MCC-26 = assay: as above; details: MCC and control cell lines, CellTiter-Glo viability, 72 h; series mostly up to 46 µM
How it was run: as §2

NIH3T3 [4] = assay: as above; details: MCC and control cell lines, CellTiter-Glo viability, 72 h; at 44.8 µM (top of the series) unless noted
How it was run: as §2
On the % scale 0 is the no-effect control and ±100 the full control effect.

Nc1ccccc1C(=O)O
inactive: max response (KB-3-1) -19.2% | max response (NIH3T3 [1]) 3.28% | outcome (HACAT) | outcome (MCC-13) | Potency (MKL-1) | Potency (MKL-2) | Potency (UISO) | Potency (WaGa) | Potency (C33A) | outcome (CAOV3) | outcome (CASKI) | Potency (Es-2) | Potency (HeLa) | outcome (Hek293T [2]) | outcome (JEG-3) | Potency (OV90)

O=C(Nc1ccc(Br)cc1)c1cc(Br)cc(Br)c1O
inactive: max response (KB-3-1) -24% | max response (NIH3T3 [1]) -23.1% | outcome (HACAT) | outcome (MCC-13) | Potency (MKL-1) | Potency (MKL-2) | Potency (UISO) | Potency (C33A) | outcome (CAOV3) | outcome (CASKI) | outcome (Hek293T [2])

CC(=O)NC1CCSC1=O (stereo not given)
inactive: max response (KB-3-1) -11.7% and -14.3% | max response (NIH3T3 [1]) 2.68% | outcome (HEK293T [3]) | outcome (MCC-13) | Potency (MKL-1) | Potency (UISO) | Potency (WaGa) | Potency (C33A) | outcome (CASKI) | Potency (Es-2) | Potency (HeLa) | outcome (Hek293T [2]) | outcome (JEG-3) | Potency (OV90)

C[C@](O)(CS(=O)(=O)c1ccc(F)cc1)C(=O)Nc1ccc(C#N)c(C(F)(F)F)c1
inactive: max response (KB-3-1) 5.52% | max response (NIH3T3 [1]) -9.3% | outcome (HACAT) | outcome (MCC-13) | Potency (MKL-1)
active: Potency (MKL-2) 23.5 µM | Potency (WaGa) 13.2 µM

CN1C(=O)NC(=O)C(C)(C2=CCCCC2)C1=O (stereo not given)
inactive: max response (KB-3-1) -0.631% and -0.133% | outcome (NIH3T3 [1]) | outcome (HEK293T [3]) | outcome (MCC-13) | Potency (MCC-26) | Potency (MKL-1) | Potency (MKL-2) | outcome (NIH3T3 [4]) | Potency (UISO) | Potency (WaGa) | Potency (C33A) | outcome (CAOV3) | outcome (CASKI) | Potency (Es-2) | Potency (HeLa) | outcome (Hek293T [2]) | outcome (JEG-3) | Potency (OV90)

NCCc1ccc(O)cc1
inactive: max response (KB-3-1) -7.48% | outcome (NIH3T3 [1]) | outcome (HEK293T [3]) | outcome (MCC-13) | Potency (MKL-1) | outcome (NIH3T3 [4]) | Potency (UISO) | Potency (C33A) | outcome (CAOV3) | outcome (CASKI) | Potency (Es-2) | Potency (HeLa) | outcome (Hek293T [2]) | outcome (JEG-3) | Potency (OV90)

O=C1c2ccccc2C(=O)C1C(=O)C(c1ccccc1)c1ccccc1
inactive: max response (KB-3-1) -7.07% | max response (NIH3T3 [1]) -11% | outcome (HACAT) | outcome (HEK293T [3]) | outcome (MCC-13) | Potency (UISO) | Potency (C33A) | outcome (CAOV3) | outcome (CASKI) | Potency (Es-2) | Potency (HeLa) | outcome (Hek293T [2]) | outcome (JEG-3) | Potency (OV90)
active: Potency (WaGa) 23.7 µM

CNC(C)(C)Cc1ccccc1
inactive: max response (KB-3-1) 16.1% | max response (NIH3T3 [1]) 2.82% | outcome (HACAT) | outcome (MCC-13) | Potency (MKL-1) | Potency (MKL-2) | Potency (UISO) | Potency (WaGa) | Potency (C33A) | outcome (CAOV3) | outcome (CASKI) | Potency (Es-2) | Potency (HeLa) | outcome (Hek293T [2]) | outcome (JEG-3) | Potency (OV90)

CC(C)=CC1C(C(=O)OCN2C(=O)C3=C(CCCC3)C2=O)C1(C)C (stereo not given)
inactive: max response (KB-3-1) 2.15% | max response (NIH3T3 [1]) -1.87% | outcome (HACAT) | outcome (MCC-13) | Potency (MCC-26) | Potency (MKL-1) | Potency (MKL-2) | Potency (UISO) | Potency (WaGa) | Potency (C33A) | outcome (CASKI) | Potency (Es-2) | Potency (HeLa) | outcome (JEG-3) | Potency (OV90)

C[C@H]1[C@@H]2Cc3ccc(O)cc3[C@@]1(C)CCN2C
inactive: max response (KB-3-1) -22% | outcome (NIH3T3 [1]) | outcome (MCC-13) | Potency (MCC-26) | Potency (MKL-1) | Potency (MKL-2) | outcome (NIH3T3 [4]) inactive [at 231 µM] | Potency (UISO) | Potency (WaGa) | Potency (C33A) | outcome (CAOV3) | outcome (CASKI) | Potency (Es-2) | Potency (HeLa) | outcome (Hek293T [2]) | outcome (JEG-3)

CCN[C@@H](C)Cc1cccc(C(F)(F)F)c1
inactive: max response (KB-3-1) -9.47% | max response (NIH3T3 [1]) 2.4% | outcome (HACAT) | outcome (MCC-13) | Potency (MCC-26) | Potency (MKL-1) | Potency (MKL-2) | Potency (UISO) | Potency (WaGa) | Potency (C33A) | outcome (CAOV3) | outcome (CASKI) | Potency (Es-2) | Potency (HeLa) | outcome (Hek293T [2]) | outcome (JEG-3) | Potency (OV90)

O=C(N/N=C/c1ccc([N+](=O)[O-])o1)c1cc([N+](=O)[O-])cc([N+](=O)[O-])c1O
inactive: max response (KB-3-1) 15.7% | max response (NIH3T3 [1]) 1.92% | outcome (HACAT) | outcome (MCC-13) | Potency (MCC-26) | Potency (MKL-1) | Potency (UISO) | Potency (C33A) | outcome (CAOV3) | outcome (CASKI) | Potency (Es-2) | Potency (HeLa) | outcome (Hek293T [2]) | outcome (JEG-3) | Potency (OV90)

CCN[C@H](C)Cc1cccc(C(F)(F)F)c1
inactive: max response (KB-3-1) -19.7% | max response (NIH3T3 [1]) -0.0448% | outcome (HACAT) inactive [at 92 µM] | outcome (MCC-13) | Potency (MCC-26) | Potency (MKL-1) | Potency (MKL-2) | Potency (UISO) | Potency (WaGa) | Potency (C33A) | outcome (CAOV3) | outcome (CASKI) | Potency (Es-2) | Potency (HeLa) | outcome (Hek293T [2]) | outcome (JEG-3) | Potency (OV90)

O=C(CCCN1CCC2(CC1)C(=O)NCN2c1ccccc1)c1ccc(F)cc1
inactive: max response (KB-3-1) -7.2% | outcome (NIH3T3 [1]) | outcome (HACAT) | outcome (MCC-13) | Potency (MKL-1) | Potency (MKL-2) | outcome (NIH3T3 [4]) | Potency (UISO) | Potency (WaGa) | Potency (C33A) | outcome (CAOV3) | outcome (CASKI) | Potency (Es-2) | Potency (HeLa) | outcome (Hek293T [2]) | outcome (JEG-3)

O=C1CN=C(c2ccccc2)c2cc([N+](=O)[O-])ccc2N1
inactive: max response (KB-3-1) 3.93% | max response (NIH3T3 [1]) -0.271% | outcome (HACAT) | outcome (MCC-13) | Potency (MCC-26) | Potency (MKL-1) | Potency (MKL-2) | Potency (UISO) | Potency (WaGa) | Potency (C33A) | outcome (CAOV3) | outcome (CASKI) | Potency (Es-2) | Potency (HeLa) | outcome (Hek293T [2]) | outcome (JEG-3) | Potency (OV90)
